Data: PubChem BioAssay (NCI)
This is part of a sample that, as a whole, favours compounds with a hit. Of some 79,000 tested, about 15% had one in any assay. A number with no mark means an inactive call. Calls of active or inactive are those of the source. Rule as the data show it: active = growth inhibition above about 70%; inactive = the rest.

Legend:
[1] = NCI Yeast Anticancer Drug Screen. Data for the rad50 strain (AID 155);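 also: 0% = growth of vehicle-only cultures of the same strain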; conditions: S. cerevisiae rad50 strain growth inhibition; at 50.0 µM; hits give high values
Procedure, shortened: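 Readout: growth inhibition relative to vehicle-treated cultures. Compound exposure was carried out in a genetically defined yeast strain deficient in DNA damage repair.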

[2] = NCI Yeast Anticancer Drug Screen. Data for the mec2-1 strain (AID 157); conditions: S. cerevisiae mec2-1 strain, at 50.0 µM, hits give high values
Procedure, shortened: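 Growth inhibition is read against vehicle-treated controls after compound exposure of the mec2-1 yeast strain, which is defective in DNA damage repair or cell cycle control.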

[3] = NCI Yeast Anticancer Drug Screen. Data for the sgs1 mgt1 strain (AID 161);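 also: 0% = growth of cultures given vehicle only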; conditions: S. cerevisiae sgs1 mgt1 strain, at 50.0 µM, hits give high values
Procedure, shortened: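 Yeast cells carrying a defined DNA-repair defect were exposed to test compounds. Growth inhibition was measured relative to vehicle-treated controls.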

[4] = NCI Yeast Anticancer Drug Screen. Data for the cln2 rad14 strain (AID 165);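 also: 0% = growth equal to vehicle treated cultures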; conditions: S. cerevisiae cln2 rad14 strain, at 50.0 µM, hits give high values
Procedure, shortened: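 Growth inhibition, relative to vehicle-treated controls, is the read-out. The test organism is a yeast strain with defined genetic alterations, cln2 rad14.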

[5] = NCI Yeast Anticancer Drug Screen. Data for the bub3 strain (AID 167); conditions: S. cerevisiae bub3 mutant strain, at 50.0 µM, hits give high values
Procedure, shortened: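 Readout: yeast growth inhibition, expressed relative to vehicle-only wells. The test organism is a mutant strain from a panel with lesions in DNA repair or checkpoint genes.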

[6] = NCI Yeast Anticancer Drug Screen. Data for the mlh1 rad18 strain (AID 175); conditions: S. cerevisiae mlh1 rad18 strain growth inhibition; at 50.0 µM; hits give high values
Procedure, shortened: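 Cells of a genetically altered yeast strain, deficient in DNA damage repair, were treated with compound. Their growth was then compared with that of vehicle-treated cultures to give inhibition.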

SMILES | growth inhibition [1] | growth inhibition [2] | growth inhibition [3] | growth inhibition [4] | growth inhibition [5] | growth inhibition [6]
O=[N+]([O-])c1cccc(SNSc2cccc([N+](=O)[O-])c2)c1 | 29% | 12.8% | 8.4% | -35.5% | 9.8% | 23.8%
O=C(NCCCCCCNC(=O)Nc1cccc(C(F)(F)F)c1)Nc1cccc(C(F)(F)F)c1 | -9.65% | -13.7% | -4.05% | -19.1% | 2.4% | 8.8%
Cc1cccc(N=Cc2ccc(N(CCC#N)S(=O)(=O)c3ccccc3)cc2C)c1 | -34.5% | -16.6% | -54.9% | -8.35% | -10.9% | -9.2%
O=C(CCC/C(CC(=O)c1ccc(Cl)cc1)=N\NC(=O)c1cc2ccccc2cc1O)Nc1cccc([N+](=O)[O-])c1 | 52% | 47.2% | 52.9% | 25.6% | 6% | 56.8%
CCCCNC(=O)CC | 3.1% | -11.2% | 3% | 4.85% | 14.9% | -1.95%
CC(=O)Oc1ccc(CC(C)C(C)Cc2ccc(OC(C)=O)c(OC(C)=O)c2)cc1OC(C)=O (stereo unspecified) | 51% | 23% | 50% | 7.4% | 0.5% | 26.5%
CCOC(=O)Cn1c(=O)n(C)c(=O)c2c1ncn2Cc1ccccc1 | 0.7% | -31.2% | -14.3% | -4.25% | 9.5% | -14.4%
CC(C)OCCCNc1ncnc2c1cnn2-c1ccc(Cl)cc1 | 3.55% | -9.15% | 3.55% | -11.8% | -13.6% | -4.9%
Cc1ccc(S(=O)(=O)Nn2c(O)c(C#N)c(-c3ccc(N(C)C)cc3)c(C#N)c2=O)cc1 | -6.7% | -20.1% | -44.5% | 1.7% | -19.1% | -20.9%
CC(C)C1CCC2(C)C(CCC3C(C)(CO)CCCC32O)C1 (stereo unspecified) | -17.2% | -6.85% | 19.5% | 1.45% | 22.1% | 10%
c1ccc(-c2cc3ccccc3c(-c3ccccc3)c2-c2ccccc2)cc1 | -18.6% | -1.75% | -4.8% | -1.85% | -2.65% | -15.9%
CN1CCCC2C(c3ccccc3)C(C3=NCCCC3)C(c3ccccc3)CC21 (stereo unspecified) | -18.9% | -3.2% | -23.1% | -28.6% | -64.9% | -60.4%
COc1ccc(-c2cc(-c3ccccc3)[nH]c(=S)c2C#N)cc1 | -23.8% | -19.8% | -55.4% | -19.1% | 13.3% | -30.1%
CC(C)CCCC(C)C1CCC2C3C=C(C(=O)O)C(C)(CCC(=O)O)C3CCC12C (stereo unspecified) | 45% | 32% | 42% | 7.7% | -2.15% | 44.1%
CCC(=O)c1ccc2ccccc2c1 | 5.1% | 3.75% | -0.65% | -10.1% | -2.1% | -0.55%
O=C1C2CN(Cc3ccccc3)CC2C(=O)N1c1ccccc1 (stereo unspecified) | 1.9% | 13% | 9.25% | -51.8% | -37.7% | 18.2%
CCOc1ccc(C(C)c2cc3c(cc2OCCO)OCO3)cc1 (stereo unspecified) | 28.6% | 29.2% | 69% | 59.9% | -29.6% | 68.5%
C/C(=N/O)C1c2ccccc2Cc2ccccc21 | -11.5% | -11.8% | -24.4% | -12.8% | -1.8% | -22.5%
CCOC(=O)CCCN | -8.45% | -3% | -6.95% | 56.7% | -39.8% | -16.1%
Nc1ccc(Cl)cc1N=Cc1ccccc1[N+](=O)[O-] | 35.5% | 13.8% | 49.5% | -47.5% | 17.6% | 12.9%
CCCCC(CC)CNCC(CC)CCCC (stereo unspecified) | 33.8% | 45.5% | 14.8% | 40.6% | 5.5% | 26.1%

SMILES | growth inhibition [1] | growth inhibition [2] | growth inhibition [3] | growth inhibition [4] | growth inhibition [5] | growth inhibition [6]
C=CCOC(=O)Oc1ccc(Cl)cc1 | 27.6% | -13.9% | 23.1% | -0.85% | -2.7% | 28.6%
CCN(CCOC(=O)Nc1cccc(C(C)=O)c1)c1ccccc1 | 91.2% (active) | 96.5% (active) | 97.5% (active) | 76.2% (active) | 92.1% (active) | 88.2% (active)
O=P(CCCCBr)(NCc1ccccc1)c1ccccc1 (stereo unspecified) | 5.25% | 7.85% | 15.9% | -19.9% | 14.8% | 13.2%
CC(C)S1=C2C(=O)CC(C)(C)CC2=Nc2ccccc21 (stereo unspecified) | 7.65% | -0.65% | 2.95% | -1.45% | 15.8% | -27.9%
CCOC(=O)c1c[nH]c2nc(N)ccc2c1=O | -3.75% | -0.2% | 9.9% | -16.4% | -0.7% | -5.4%
O=C1C2Cc3ccccc3CN2C(=O)N1CCN1CCOCC1 (stereo unspecified) | 7.25% | -21.8% | -4.15% | 12.8% | 3.25% | 22.6%
CCOc1ccccc1C=C1c2ccccc2C(=O)c2ccccc21 | 10.3% | -7.6% | -3.6% | -21.6% | 18.1% | 6.25%
CCS(=O)(=O)C(S(C)(=O)=O)S(=O)(=O)C(C)C (stereo unspecified) | -1.65% | 31.6% | 8.45% | -9.15% | 26.8% | 14%
OCCSCc1cc2c(cc1Br)OCO2 | -29.5% | -2% | -11.8% | 19.8% | 12.4% | 2.15%
Cc1cc2c(CC(=O)O)[nH]nc2c(C(=O)O)c1C | 1.4% | -10.4% | -13.2% | 4.8% | 8.25% | -0.55%
CCCCCCC1CCC(OC(C)=O)CC1 (stereo unspecified) | 5.65% | -4% | -1.1% | -0.9% | 1.7% | 0.55%
O=c1[nH]c(=O)n(C2CC(O)C(CO)O2)cc1NN=NCCc1ccccc1 (stereo unspecified) | -24.3% | 0.75% | 5.05% | 4.85% | 1.9% | 10.8%
CCC(CCCN)Nc1cc(OC)cc2c(C)ccnc12 (stereo unspecified) | -53.9% | -3.1% | 1.75% | -4.5% | 21.2% | -21.2%
CCOc1ccc(N2C(=O)C(=O)C(C#N)(c3nc4ccccc4o3)C(=O)C2=O)cc1 | 9.25% | 33.7% | 5.95% | 6% | -0.7% | 15.2%
COc1ccc2c(CC(=O)O)cc(=O)oc2c1 | 12.2% | -22.8% | 15.4% | 7.7% | 8.95% | 14.2%
CCN(CC)C(=O)CN | 8.9% | 0.6% | 9.1% | -3.05% | 3.3% | -8.15%
CCOC(=O)/C(C#N)=C\Nc1ccc(C)cc1 | -0.85% | -26.6% | -7.95% | -2.55% | -12.1% | -8.75%
COc1nc(NC2OCC(OC(C)=O)C(OC(C)=O)C2OC(C)=O)c(N=C(C)C(C)=O)c(=O)n1C (stereo unspecified) | 30.4% | 21.6% | 13.4% | 17.7% | -1.35% | 8.4%
O=S(=O)(Nc1cccc(C2=NCCN2)c1)c1cccc2c(S(=O)(=O)Nc3cccc(C4=NCCN4)c3)cccc12 | -9.6% | -25.9% | -30.1% | -19% | -12.2% | -22.1%
COC(=O)c1cc(-c2ccncc2)[nH]c(=O)c1C#N | -5.05% | -32.1% | -33.9% | -18.1% | -15.2% | -19.9%
